Our source for the outcome values is PubChem BioAssay (EPA / NIEHS).

Calls of active or inactive are those of the source. How the source made its calls: active means hit-call score of the fitted dose curve at least 0.9, where 1 is the maximum; inactive means score below 0.9.

The target of the assay is Estrogen receptor (Homo sapiens) (UniProt P03372). In words: OT_ERa_GFPERaERE_0480: Odyssey Thera (OT) 8-hour HeLa Transcription Induction Assay for Estrogen Receptor (AID 2283381). How it is done: OT_ERa_GFPERaERE_0480 is a cell-based, single-readout assay that uses HeLa, a human cervix cell line, with measurements taken at 8 hours after chemical dosing in a 384-well plate.OT_ERa_GFPERaERE_0480 is one of one assay component(s) measured or calculated from the OT_ERa_GFPERaERE_0480 assay. It is designed to make measurements of fluorescent protein induction, a form of inducible reporter, as detected with optical microscopy: fluorescence microscopy signals by Microscopy technology.Data from the assay component OT_ERa_GFPERaERE_0480 was analyzed into 1 assay endpoint. This assay endpoint, OT_ERa_EREGFP_0480, was analyzed in the positive analysis fitting direction relative to DMSO as the negative control and baseline of activity. Using a type of inducible reporter, measures of receptor for gain-of-signal activity can be used to understand the reporter gene at the pathway-level as they relate to the gene ESR1. Furthermore, this assay endpoint can be referred to as a primary readout, because the performed assay has only produced 1 assay endpoint. To generalize the intended target to other relatable targets, this assay endpoint is annotated to the nuclear receptor intended target family, where the subfamily is steroidal.
Estrogen receptor (Homo sapiens), sequence (P03372 whole entry, looked up): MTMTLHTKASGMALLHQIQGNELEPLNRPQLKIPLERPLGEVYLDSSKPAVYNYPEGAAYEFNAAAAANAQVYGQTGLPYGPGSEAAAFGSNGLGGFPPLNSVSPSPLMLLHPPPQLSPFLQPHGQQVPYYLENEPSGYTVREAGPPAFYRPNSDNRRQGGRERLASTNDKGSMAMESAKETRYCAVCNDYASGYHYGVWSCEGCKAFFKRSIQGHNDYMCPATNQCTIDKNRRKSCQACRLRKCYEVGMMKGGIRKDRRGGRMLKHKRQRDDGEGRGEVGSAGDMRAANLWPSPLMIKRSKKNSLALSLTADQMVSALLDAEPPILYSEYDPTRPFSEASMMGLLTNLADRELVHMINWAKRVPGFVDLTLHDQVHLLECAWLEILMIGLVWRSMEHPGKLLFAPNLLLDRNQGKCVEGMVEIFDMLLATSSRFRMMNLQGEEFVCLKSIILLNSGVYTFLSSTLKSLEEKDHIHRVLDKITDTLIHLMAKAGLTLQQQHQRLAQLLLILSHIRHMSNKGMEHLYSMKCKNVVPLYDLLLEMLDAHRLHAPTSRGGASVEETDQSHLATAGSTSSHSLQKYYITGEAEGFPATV
All assay endpoints are quantified using high content image analysis algorithms.
With `CCCCCCCCCO`, the compound was classed as inactive.
In the case of `COC(=O)c1ccc(C(=O)OC)cc1`, the call was inactive.
In the case of `C1CCCNCC1` it was “inactive”; in that of `CC(=O)N(C)C`, “inactive”.
In the case of `CCCC1CCC(=O)CC1` it was “inactive”; in that of `CC(=O)CC(=O)N(C)C`, “inactive”.
In the case of `CCCCCC1C(=O)CCC1CC(=O)OC` (stereo not given) it was “inactive”.
As to `CC(=O)OC(C)(C)C`, the outcome was inactive.
The entry for `C=CCCCCCCCCC(=O)OCC` is “inactive”; for `CCO[Si](CC)(OCC)OCC` it is “inactive”; for `C=CC(C)CCCC(C)(C)O` (stereo not given) it is “inactive”.
On to `CCCCCCC(C)O` (stereo not given), for which the compound was classed as inactive.
In the case of `CC(=O)c1ccc2ccccc2c1` it was “inactive”; in that of `O=C1OC2(c3ccc(O)cc3Oc3cc(O)ccc32)c2ccccc21`, “inactive”; in that of `Cc1cccc(O)c1`, “inactive”.
In the case of `CCCCCCCCCCOC(=O)c1ccccc1C(=O)OCCCCCCCC`, the call was inactive.
In the case of `CCC(C)(C)C1CCC(OC)CC1` (stereo not given) it was “inactive”; in that of `CCCC(O)C(CC)CO` (stereo not given), “inactive”.
The entry for `CC(O)CN` (stereo not given) is “inactive”; for `CCCc1ccc(O)cc1` it is “inactive”; for `CCCCCC(=O)O[C@]1(C(C)=O)CC[C@H]2[C@@H]3CCC4=CC(=O)CC[C@]4(C)[C@H]3CC[C@@]21C` it is “inactive”.
In the case of `COc1cc(OC)c2ccc(=O)oc2c1` it was “inactive”; in that of `OC[C@H]1O[C@@H](O[C@H]2[C@H](O)[C@@H](O)[C@H](O)O[C@@H]2CO)[C@H](O)[C@@H](O)[C@H]1O`, “inactive”; in that of `CNC(=C[N+](=O)[O-])NCCSCc1ccc(CN(C)C)o1`, “inactive”.
For `CC(C)CCCC(C)(C)O`, the outcome was inactive.
The entry for `CN(C)C(=O)Nc1ccccc1` is “inactive”; for `[O-]/[N+](=N\O)c1ccccc1` it is “inactive”.
In the case of `CCCO[Si](OCCC)(OCCC)OCCC` it was “inactive”.
The entry for `O=C(O)C1=NN(c2ccc(S(=O)(=O)O)cc2)C(=O)C1` is “inactive”.
As to `O=C(OCc1ccccc1)c1ccccc1O`, the outcome was inactive.
In the case of `CCCCOCCOCCO` it was “inactive”; in that of `CCCCN(CCCC)CCCCCCN(CCCC)CCCC`, “inactive”; in that of `CCC(C)COC(=O)CC(C)C` (stereo not given), “inactive”.
In the case of `CCCCCCCCOC(C)=O` it was “inactive”.
In the case of `COC(=O)c1cccc(C(=O)OC)c1` it was “inactive”; in that of `CN(C)C`, “inactive”; in that of `Cc1cccc(C)c1`, “inactive”.
Take `CCCCCCCC(=O)N(C)C`: the result was inactive.
The entry for `CC(=O)Nc1cc(S(=O)(=O)O)cc2cc(S(=O)(=O)O)c(N=Nc3ccccc3)c(O)c12` is “inactive”; for `CC1=CCC(C(C)(C)O)CC1` (stereo not given) it is “inactive”.
